Consider 32 molecules from PubChem BioAssay AID2501 (Southern Research Specialized Biocontainment Screening …, 2010).

The campaign covered roughly 2,200 compounds. About 1,200 (55%) were called active. The set was probably picked from earlier hits. Some of the results follow. Values without a mark were called inactive. No cut-off is given here; in the data, nearly all actives have IC50 up to about 92 µM.

This assay is described as follows: counter assay for TAg ATPase ADP read-out – biochemical, ADP-Hunter, fluorescence, counter-screen (AID 2501).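 For inhibition: 0% = enzyme with vehicle and 100% = reference inhibitor wells; higher means more inhibition.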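 Note: purified T antigen ATPase.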 Conditions: series mostly up to 100 µM; inhibition: at the top concentration. In general terms: Counterscreens check selectivity or assay interference.
`O=Cc1coc2c(ccc3ccccc32)c1=O`: the IC50 – broadly, the concentration at which inhibition is half-maximal – was 10.1 µM (active).

Take `COc1ccc(OC)c(C2C(C(=O)c3ccc(C)o3)=C(O)C(=O)N2CCN2CCOCC2)c1` (configuration not stated): the inhibition (usually the drop in the measured response relative to a control, in per cent) was -6.16%. Take `COc1ccc2c(c1)C(=O)Cc1ccccc1O2`: the “inhibition” value was -33.9%. `COc1cc(/C=N\NC(=O)C2CC3C=CC2C3)ccc1O` (configuration not stated): the IC50 is 7.58 µM (active). Take `CC(=O)O[C@H]1C[C@@]2(C)[C@@H](C[C@@H](O)[C@H]3[C@@]4(C)CC[C@@H](O)[C@@H](C)C4CC[C@@]32C)/C1=C(\CCC=C(C)C)C(=O)O` (some centres not stated): the “inhibition” value is 28.7%.

For the molecule `Oc1ccc2c(c1)C1CCCC1(N1CCOCC1)O2` (configuration not stated), the “inhibition” value was -102%. Turning to `C#CCOCCOCCOCCNc1nc(N2CCN(C(=O)CCCCCCCCCCNC(=O)[C@H]([C@@H](C)CC)n3cc(CCCCN=C(N)N)nn3)CC2)nc(N2CCN(C(=O)CCCCCCCCCCNC(=O)[C@H](CCCCN)n3cc(C[C@@H](C)CC)nn3)CC2)n1`, the “inhibition” value was -2.74%.

For `COc1cc(/C=C2\SC(=S)N(C(Cc3ccccc3)C(=O)O)C2=O)ccc1O` (configuration not stated), the IC50 was 6.37 µM (active). Take `N#C/C(=C\c1ccc(O)c(O)c1)C(=O)NCCCc1ccccc1`: the concentration for half-maximal inhibition (IC50) was 8.38 µM (active). With `O=C(/C=C/c1ccco1)NCC1OCCc2ccccc21` (configuration not stated), the “inhibition” value is -30.4%. The same measure, in the same setting: to `CN(C)c1oc(-c2ccccc2[N+](=O)[O-])nc1C#N` belongs -16.3%; to `COc1ccc2c(=O)c3c(=O)n(Cc4ccco4)c(-c4ccco4)nc3oc2c1`, 7.05%. Take `Nc1c(O)cccc1C(=O)O`: the IC50 is 7.18 µM (active). As for `Cc1cc(C(=O)NNC(=O)CN2C(=O)NC(C)(c3ccccc3)C2=O)c(C)o1` (configuration not stated), the “inhibition” value is -29.5%. Take `Oc1ccc(N=Cc2ccc(O)c(O)c2)cc1`: the IC50 was 2.65 µM (active). For `CN1CCN(S(=O)(=O)c2ccc3c(c2)NC(=O)C2CCCN32)CC1` (configuration not stated), the “inhibition” value was -7.97%. In the case of `CN(C(=S)Nc1cccnc1)c1ccc(O)cc1`, the IC50 was 40.6 µM (active). With `COc1cccc(-n2cnnn2)c1`, the “inhibition” value is -17.4%. `O=c1cc(-c2ccc(O)c(O)c2)oc2cc(O)c(C3OC(CO)C(O)C(O)C3O)c(O)c12` (configuration not stated): the IC50 was 5.59 µM (active). As for `Oc1ccc(N2CCN(C(c3ccncc3)c3nnnn3C3CCCC3)CC2)cc1` (configuration not stated), the IC50 was 3.39 µM (active). Regarding `N#CC1=C(N)C2=C(N3CCCCC3)CCCC2C1(C#N)C#N` (configuration not stated), the IC50 was 8.2 µM (active). Still for that read-out and setting: under `C(=Nc1ccc(Nc2ccccc2)cc1)c1ccc2ccccc2c1` stands 6.4 µM (active). With `CC(C)C(=O)c1ccc(O)c(O)c1`, the IC50 is 1.71 µM (active).

Regarding `CNc1nc(C)nc(-n2nc(C)cc2C)n1`, the “inhibition” value is 15.3%.

In the case of `CCOC(=O)C1(Cc2ccc(Cl)cc2)CCN(C(=O)CCc2ccncc2)CC1`, the “inhibition” value was -4.52%. On to `O=S(=O)(c1ccc(NC(=S)N2CCN(c3ccc(O)cc3)CC2)cc1)N1CCOCC1`, for which the IC50 is 4.49 µM (active).

With `COc1cccc([C@H](O)Cn2cc(-c3ccc(CON=C(C)C)cc3)nn2)c1`, the “inhibition” value is 16.7%. Consider `CCOc1ccc(CN2CCN(Cc3cccc4c3OCO4)CC2CCO)cc1` (configuration not stated), for which the IC50 is 2.23 µM (active). As for `Cc1cc(-c2n[nH]c(=S)n2/N=C/c2cccs2)n[nH]1`, the IC50 is 52.3 µM (active). `CCOC(=O)C1CCN(C(=O)COC(=O)CSc2ccc([N+](=O)[O-])cc2)CC1`: the “inhibition” value is -18.3%. With `Nc1ccc(-c2sc(N)nc2-c2ccccc2)cc1`, the IC50 was 8.36 µM (active). For the molecule `COC(=O)/C=C1/N/C(=N\c2nc(C)cc(C)n2)N(c2ccc(Cl)cc2)C1=O`, the “inhibition” value is -16.3%.
